# Only some compounds are listed: those with a hit (about 3.6% of all), similar ones and a draw of the others.
# TRHR ag – TRH receptor (human) agonism; P34981; TRHR cells, calcium flux fluo-8, FDSS agonist mode; activation, % at 2 µM; 0.18% of 360,000 active; AID 493084; note: 0% is about no effect
# Target sequence (P34981 whole entry, looked up): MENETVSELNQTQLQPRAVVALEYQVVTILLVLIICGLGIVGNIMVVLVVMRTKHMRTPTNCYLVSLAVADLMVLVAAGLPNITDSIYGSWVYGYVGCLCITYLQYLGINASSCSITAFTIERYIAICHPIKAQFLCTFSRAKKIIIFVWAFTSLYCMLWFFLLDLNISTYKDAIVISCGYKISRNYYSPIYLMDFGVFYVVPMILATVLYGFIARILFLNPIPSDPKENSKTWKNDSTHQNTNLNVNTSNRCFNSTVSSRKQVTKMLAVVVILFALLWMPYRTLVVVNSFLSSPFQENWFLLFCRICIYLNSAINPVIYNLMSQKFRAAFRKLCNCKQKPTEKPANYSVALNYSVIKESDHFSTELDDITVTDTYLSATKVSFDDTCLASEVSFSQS
#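 Read-out: compound-evoked intracellular calcium rise in TRHR cells, fluo-8 dye, kinetic FDSS fluorescence at 1 s/cycle following a 10-cycle baseline. Cells cultured overnight before dye loading (30 min–1.5 h, RT).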
# TRHR PAM – allosteric enhancers of human TRH receptor. P34981. TRHR cells, fluo-8 calcium fluorescence, EC20 TRH enhancement. enhancement, % at 2 µM. 0.66% of 360,000 active. AID 493056; in the data active = enhancement above about 30%; note: 0% is about no effect
#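 TRHR-expressing cells loaded with fluo-8 calcium dye were read kinetically (ex 480/em 530) during compound addition, then stimulated with an EC20 of TRH (10 nM final). Enhancement of the Gq-mediated intracellular calcium response was scored.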
# LDHA block – blocks human lactate dehydrogenase A; purified LDHA, NADH/diaphorase-resazurin fluorescence; hits give low values; 0.15% of 480,000 active; activity change, % (values are at about 110 or 230 µM); P00338; in the data active = activity change below about -30%;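 note: plate controls were DMSO wells for no effect and wells without enzyme for full effect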
#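 LDH5 2 nM; NADH 0.06 mM, pyruvate 0.2 mM; 200 mM Tris pH 7.4, EDTA, Tween-20; 5 min RT. Detection: diaphorase 0.133 mg/mL + resazurin 37 µM, fluorescence ex540/em590 at 0 and 20 min; normalized to enzyme-free and DMSO wells.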
# D1 PAM – enhances dopamine response at the human D1 receptor; 0.036% of 360,000 active; AID 504651; P21728; potentiation, % at 10 µM; HEK293 TREx D1 cells, calcium flux, dopamine EC20 potentiation; in the data active = potentiation above about 30%; note: 0% is about no effect
# D1 antagonist – human D1 dopamine receptor antagonism. HEK293 TREx D1 cells, calcium flux, dopamine EC80; hits give low values. activity change, negative = inhibition, % at 10 µM. 3.2% of 360,000 active; in the data active = activity change below about -30%; note: % is set by controls: 0 for no effect and ±100 for the full control effect
#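 Tetracycline-induced HEK293 Trex D1 cells, force-coupled to calcium, dye-loaded; compounds added and read 180 s, then EC80 dopamine added and calcium flux tracked kinetically another 180 s.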
# D1 ag – activates the human D1 dopamine receptor. P21728. HEK293 T-REx D1 cells, calcium flux, agonist mode. activation, % at 2 µM. 1% of 360,000 active. AID 504660; note: 0% is about no effect
#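 Tetracycline-induced HEK293 TREx D1 cells, force-coupled to calcium signalling, were dye-loaded with a no-wash calcium kit. Compound was pin-added after a 10 s baseline. Fluorescence was read kinetically at 1 cycle/s for 180 s, with calcium rises flagged as agonism.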
# * marks the source's active call; other numbers are inactive results; . = no result shown; ! = a repeat was not active. Cut-off read from the data, not from the text of the source, unless noted: active = activation above about 30%; inactive = the rest.
SMILES,TRHR ag,TRHR PAM,LDHA block,D1 PAM,D1 antagonist,D1 ag
CCCc1c(C)c2ccc(OCC(=O)c3ccccc3)cc2oc1=O,.,.,-7,.,.,.
O=c1c(S(=O)(=O)c2ccccc2)cn(Cc2ccccc2)c2cc(N3CCCC3)c(F)cc12,0,2,3,-2,12,0
COCCCNC(=O)Nc1c(NC2CCCC2)c2ccccc2oc1=O,.,.,-6,.,.,.
Brc1ccc(-c2nnc(COc3cccc(-n4cnnn4)c3)o2)o1,.,.,2,.,.,.
O=C(Nc1ccc([N+](=O)[O-])cc1)c1ccc(S(=O)(=O)N2CCCC2)cc1,2,-12,-5,-3,-11,11
CC(=O)c1c(C)nc2ccccc2c1N,0,-4,-1,3,9,0
O=C(/C=C/c1cccc([N+](=O)[O-])c1)NCCSc1ccccc1,-2,27,-10,-2,8,0
Cc1ccc2c(C)nc(Nc3nc(CSc4ncccn4)cc(=O)[nH]3)nc2c1,.,.,9,.,.,.
Cc1ccc(-n2c(-c3nn(C)cc3Cl)n[nH]c2=S)cc1,2,31*,-4,-4,28,3
CC(=O)NCCC1CCCCN1Cc1nc(Cc2cccc(C(F)(F)F)c2)no1 (stereo unspecified),1,0,-5,-8,-50*,1
CCC(=O)NNc1nc2c(F)cccc2s1,0,19,0,1,-6,0
O=C(Nc1ccc(S(=O)(=O)N2CCCC2)cc1)c1ccc(CN2CCOCC2)cc1,0,3,-11,10,-13,10
COCCCNC(=O)c1sc2nc(C)c(C(=O)Nc3ccc(C)cc3C)c(-c3ccccc3Cl)c2c1N,0,-1,0,-1,-32*,1
CC1Cc2nc(SCC(=O)N3CCCC3)n(-c3ccc(F)cc3)c(=O)c2S1 (stereo unspecified),.,.,-5,.,.,.
Cn1nccc1NC(=O)Nc1cccc(Cl)c1Cl,0,10,3,-15,-33*,4
COC(=O)C1=C(C)NC2=C(C(=O)CC(c3cccs3)C2)C1c1ccsc1 (stereo unspecified),-1,3,1,-8,-48*,1
Cc1ccc(NC(=O)c2ccc(-c3nn(C)c(=O)c4ccccc34)cc2)cc1,-1,0,5,-3,-3,2
O=C(Nc1c(Cl)cccc1Cl)c1cc(-c2cccc(O)c2)on1,-1,3,-1,0,-50*,47*
O=C(Nc1ccc(Cl)cn1)c1cccc(S(=O)(=O)N2CCCCCC2)c1,.,.,-4,.,.,.
COc1ccc(-c2noc(COc3ccc(Br)cc3C)n2)cc1OC,0,28,-4,-1,2,33*
CSc1ccc(CCNC(=O)c2ccc(CS(=O)Cc3ccccc3Cl)o2)cc1 (stereo unspecified),0,-7,-2,1,-38*,6
O=c1[nH]c(-c2ccccn2)nc(C(F)(F)F)c1Br,0,25,6,3,-8,0
O=[N+]([O-])c1ccc(-c2ccc(/C=N/Nc3nc(NCc4ccccc4)nc(N4CCOCC4)n3)o2)cc1,21,-1,-8,2,-12,74*
CCOC(=O)c1cccc(NC(=O)c2cc3ccccc3o2)c1,0,-7,-3,4,-42*,6
COc1ccc(C(=O)/C(=C\c2ccco2)N2C=CC=CC2=C(C#N)C#N)cc1,0,-7,2,-8,-41*,9
SMILES,TRHR ag,TRHR PAM,LDHA block,D1 PAM,D1 antagonist,D1 ag
CC(=O)Nc1cc(C(=O)O)ccc1S(=O)(=O)c1ccc(C)cc1,0,4,-13,7,4,0
O=C(Nc1ccccc1C(F)(F)F)NC1CCCCC1,0,3,-5,-2,-7,4
O=C1CCCC2=C1C(c1ccc(F)cc1)c1c(nc(SCc3ccccc3F)[nH]c1=O)N2 (stereo unspecified),.,.,-1,.,.,.
O=C(Nc1ccc(Cl)cc1)c1cc2c(cc1O)[nH]c1ccccc12,3,-8,-5,-10,-38*,19
Cc1cc(C)c2c(=O)cc(C(=O)Nc3sc4c(c3C(=O)NCc3ccccc3)CCCC4)oc2c1,1,20,-9,3,-86*,-1
Cc1nonc1NC(=O)CSc1nc2c(C)cccc2cc1C#N,17,1,-2,-5,-8,43*
O=c1c(O)c(-c2cccs2)oc2ccccc12,107*,4,-9,7,28,252*
O=C(Cn1ncc2c(Cl)cccc21)NCc1cccc(F)c1,-1,4,-5,-4,-81*,0
COc1ccc(OC)c(C(O)c2coc3ccc(O)c(CN4CCOCC4)c23)c1 (stereo unspecified),-1,5,-1,-4,-30*,6
Fc1ccccc1-c1nnc2ccc3ccccc3n12,0,36*,-1,-1,-3,1
Fc1ccccc1-c1nc(N2CCCCCC2)c2ccccc2n1,.,.,11,.,.,.
C=CCOc1ccc(CN(C)c2ccc(S(=O)(=O)N3CCN(C)CC3)cc2[N+](=O)[O-])cc1,2,-3,-6,-18,-36*,14
COc1ccc(CCC(=O)OC(C)C(=O)c2ccc(C)cc2)cc1 (stereo unspecified),-1,-3,-9,-6,-36*,10
CCOC(=O)c1ccc(-n2c(CCC(=O)O)ccc2-c2ccc(Br)cc2)cc1,0,1,0,-3,-31*,4
COc1ccc(C(=O)NNC(=O)CC2Sc3ccccc3NC2=O)cc1 (stereo unspecified),.,.,0,.,.,.
CCOC(=O)C1(Cc2cccc(Cl)c2)CCCN(C(=O)c2cn[nH]c2)C1 (stereo unspecified),-2,15,-9,-1,-1,0
S=c1[nH]nc(-c2ccncc2)n1/N=C/C=C/c1ccco1,0,-11,0,-5,-2,0
Cc1cc(Br)ccc1NC(=O)CN(C)C(=O)c1ccc(-n2cncn2)c([N+](=O)[O-])c1,0,3,3,.,-41*,1
CCn1c(C)[n+](CCOCC[n+]2c(C)n(CC)c3cc(Cl)c(Cl)cc32)c2cc(Cl)c(Cl)cc21,0,-6,-43*,-5,-48*,0
CCOC(=O)c1nc2ccccc2c(-c2ccccc2)c1C,.,.,-1,.,.,.
Cc1cc(NC(=O)CN2CCN(C(=O)c3cc(F)cc(F)c3)CC2)no1,.,.,-11,.,.,.
Cc1cc2[nH]c(=O)c3ccccc3n2n1,1,-5,-1,-7,-72*,2
Cc1[nH]nc2c1C1(CCOC1C)C(C#N)=C(N)O2 (stereo unspecified),1,-1,-2,-4,-35*,3

# Screening results as filed in PubChem.
